# tim23-1 inh: growth inhibitors of tim23-1 mutant yeast; S. cerevisiae tim23-1 growth, BacTiter-Glo luminescence, 24 h; inhibition, % at 20 µM; 1.3% of 330,000 active;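 active means growth inhibition of the mutant yeast at or above 50%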;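 further: temperature-sensitive mutant grown at 25 °C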
# TIM10 inh: TIM10 yeast growth inhibition; S. cerevisiae TIM10 strain growth, BacTiter-Glo luminescence, 24 h; inhibition, % at 10 µM; 1.4% of 330,000 active; AID 463195;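 active means inhibition of 40% or more at the single tested concentration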;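 further: wild-type TIM10 isogenic control strain grown at permissive 25 °C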
# V-ATPase pH: regulators of yeast V-ATPase proton transport | S. cerevisiae, pHLuorin cytosolic pH fluorescence | AID 504577 | 0.37% of 350,000 active | response, % at 10 µM; in the data active means response mostly above about 7.3%, no sharp cut-off; inactive means mostly below about 5.4%; further: actives read high
# NALP1 inh: NALP1 inhibition | S. cerevisiae NALP1/ASC/caspase-1 growth, X-gal OD620, 72 h | 0.61% of 280,000 active | inhibition, % at 10 µM | AID 2071; in the data active means inhibition mostly above about 24%, no sharp cut-off; inactive means mostly below about 32%
# tim10-1 inh: inhibits growth of tim10-1 mutant yeast; S. cerevisiae tim10-1 ts strain growth, BacTiter-Glo, 24 h; inhibition, % at 20 µM; 2.2% of 330,000 active;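 active means inhibition of at least 40%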;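 further: mutant grown at 25 °C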
# NALP3 yeast inh: inhibitors of NALP3 inflammasome in yeast; AID 2825; inhibition, % at 10 µM; 0.39% of 330,000 active; Yeast reconstituted NLRP3/ASC/caspase-1, beta-gal luminescence, 24 h;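 active means inhibition of 50% or more; inactive means inhibition below 50%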
# tim10-1 conf: confirmation of tim10-1 mutant yeast growth inhibitors | shares compounds with tim10-1 inh | S. cerevisiae tim10-1 ts strain growth, BacTiter-Glo, 24 h | inhibition, % at 20 µM | 56% of 7,400 active | AID 463213;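 active means inhibition of yeast growth at or above a set limit in either of two repeat tests at 20 µM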;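 further: tim10-1 mutant grown at permissive 25 °C to find synthetic lethal compounds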
# tim10 confirm: TIM10 yeast growth inhibition, confirmed; inhibition, % at 10 µM; shares compounds with TIM10 inh; 63% of 4,600 active; S. cerevisiae tim10 strain growth, BacTiter-Glo luminescence, 24 h;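 active means inhibition of yeast growth at or above a set limit in either of two replicates at 10 µM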; further: this counterscreen used the strain with wild-type TIM10
# tim23-1 conf: confirmation of tim23-1 mutant yeast growth inhibitors | shares compounds with tim23-1 inh | inhibition, % at 20 µM | S. cerevisiae tim23-1 growth, BacTiter-Glo luminescence, 24 h | AID 463218 | 83% of 4,400 active;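 active means inhibition above about 39% in either of two replicate wells at 20 µM, limit read from the data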;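 further: temperature-sensitive tim23-1 mutant grown at 25 °C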
# Numbers stand for hits; 0 = inactive; - = not tested or not shown. Only some compounds are listed: those with a hit (about 4.2% of all), similar ones and a draw of the others.
SMILES,tim23-1 inh,TIM10 inh,V-ATPase pH,NALP1 inh,tim10-1 inh,NALP3 yeast inh,tim10-1 conf,tim10 confirm,tim23-1 conf
Cc1ccc(NCc2nc3ccccc3n2CCOc2ccccc2)cc1,57,0,0,0,44,0,0,-,74
Nc1nc(Sc2ccc([N+](=O)[O-])cc2[N+](=O)[O-])n[nH]1,0,0,0,-,0,0,-,-,-
COc1cccc(C2/C(=C(/O)c3ccccc3)C(=O)C(=O)N2Cc2ccco2)c1 (centres undefined),0,0,0,0,0,0,-,-,-
Cc1nc2ccccc2c(=O)n1/N=C/c1ccc([N+](=O)[O-])o1,71,50,-,0,53,0,75,68,73
COc1ccc(-c2csc(Nc3ccccc3)n2)cc1,54,61,0,0,46,0,37,43,48
CCOc1ccc(S(=O)(=O)Nc2ccc(S(=O)(=O)N3CCOCC3)cc2)cc1,0,0,0,0,0,0,-,-,-
Cc1ccc(-n2cnc3scc(-c4cccs4)c3c2=O)cc1,50,0,0,0,41,0,45,-,58
CCN(CC)c1ccc(/C=c2\sc3nnc(-c4ccccc4Cl)n3c2=O)cc1,0,0,0,0,0,0,-,-,-
Cc1cc(N2CCCCC2)n2nc(C)c(-c3ccccc3)c2n1,50,0,0,0,43,0,33,-,47
Cc1nc2ccccc2n1CC(=O)OCC(=O)NCc1ccccc1,0,0,0,0,0,0,-,-,-
O=c1cc(CSc2ccc([N+](=O)[O-])cc2)nc2sccn12,0,0,0,0,0,0,-,-,-
